Measured values as given in PubChem BioAssay (NCATS).
Inconclusive results are not listed. Calls of active or inactive are those of the source. Unless noted, calls come from the whole dose curve; as a rule, active = well fitted curve in the direction sought with a large enough effect; inconclusive = small, poorly fitted or top-dose-only effect, or another doubt; inactive = no such curve, though single readings can be large; an effect the other way counts as inactive or inconclusive. Where a SMILES comes first, the peptide text is derived from it.

What was measured:
[1] = target: Glucocorticoid receptor (Homo sapiens) (UniProt P04150); assay: GR-GFP Redistribution (AID 450;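 active = compounds whose dose series gives a full or clear partial fitted curve of increased nuclear translocation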; note: potency is the fitted concentration of half-maximal effect); details: U2OS GR-GFP nuclear translocation, laser cytometry, 2 h
[2] = target: Glucocorticoid receptor (Homo sapiens) (UniProt P04150); assay: GR-EFC Redistribution (AID 451; calls by dose curve; note: potency is the fitted concentration of half-maximal effect); details: CHO-K1 GR-EFC translocation, beta-gal luminescence, 2 h
Procedure, shortened: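 CHO-K1 cells expressing nuclear EA and GR-ED fragments of b-gal; compounds titrated up to 46 uM final, 2 h at 37 C. GR nuclear translocation read as complemented b-gal luminescence after 1 h RT detection.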

[3] = target: Cytochrome P450 2C9 (Homo sapiens) (UniProt P11712); assay: qHTS Assay for Inhibitors and Substrates of Cytochrome P450 2C9 (AID 883); details: recombinant CYP2C9, luciferin-H luminescence, 60 min; series mostly up to 57.1 µM; note: nearly all actives have a fitted effect of over 60% in size; note: potency is the fitted concentration of half-maximal effect
Procedure, shortened: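 10nM CYP2C9 + 100uM Luciferin-H (=KM), 25mM KPO4; cpd 10 min 37C; NADPH regen, 60 min 37C; stop/detect with P450 Glo-Buffer 20 min; luminescence. Norm. to 57uM sulphaphenazole as full inhibition.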

[4] = target: Cytochrome P450 2C19 (Homo sapiens) (UniProt P33261); assay: qHTS Assay for Inhibitors and Substrates of Cytochrome P450 2C19 (AID 899); details: recombinant CYP2C19, luciferin-H EGE luminescence; series mostly up to 57.1 µM; note: nearly all actives have a fitted effect of over 60% in size; note: potency is the fitted concentration of half-maximal effect
Procedure, shortened: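 Luminescent read-out of luciferin formed from Luciferin-H EGE (10uM, equal to KM). Enzyme 5nM in 50mM KPO4; compound added, 10 min at 37C, then NADPH regenerating system for 60 min at 37C. Full inhibition defined by 57uM ketoconazole.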

[5] = target: Mitogen-activated protein kinase 10 (Mus musculus) (UniProt Q61831); assay: JNK3 AlphaScreen Assay (AID 530; active = well fitted curve in either direction with a large enough effect, not every such curve was filed as active;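 note: kinase came from lysate of stimulated human HepG2 cells; signal reports phosphorylation of biotinylated GST-cJun 1-79 at Ser73 with 10 µM ATP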); details: JNK3 lysate, c-Jun phosphorylation; series mostly up to 57.1 µM
Procedure, shortened: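 Activity was read by AlphaScreen after JNK3-containing HepG2 lysate (cytokine pre-activated) phosphorylated biotinylated GST-cJun with 10 uM ATP at room temperature. Phospho-Ser73 cJun antibody with Protein-A acceptor beads provided detection.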

[6] = target: Cytochrome P450 2D6 (Homo sapiens) (UniProt P10635); assay: qHTS Assay for Inhibitors and Substrates of Cytochrome P450 2D6 (AID 891); details: recombinant CYP2D6, luciferin-ME EGE luminescence; series mostly up to 57.1 µM; note: nearly all actives have a fitted effect of over 60% in size; note: potency is the fitted concentration of half-maximal effect
Procedure, shortened: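 Luminescent read-out of luciferin formed by 5 nM human CYP2D6 demethylating 30 uM Luciferin-ME EGE (Km level) over 60 min at room temperature after NADPH regeneration addition. Data normalized to full inhibition by 1.43 uM quinidine.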

[7] = target: 3',5'-cyclic-AMP phosphodiesterase 4B (Homo sapiens) (UniProt Q07343); assay: qHTS Assay for Inhibitors of PDE-IV (AID 607; active = well fitted activation curve with a large enough effect in the main read-out, with a control signal flat, not every such curve was filed as active); details: HEK293 ACTOne CNG channel cells, membrane potential fluorescence; series mostly up to 22.9 µM
Procedure, shortened: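 Cell-based read-out of cAMP via a modified cyclic nucleotide-gated channel and membrane potential dye (535/590 nm) in HEK293 cells expressing PDE4 endogenously. Compounds tested up to 22.9 uM final; 100 uM RO 20-1724 reference.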

[8] = target: Cytochrome P450 3A4 (Homo sapiens) (UniProt P08684); assay: qHTS Assay for Activators of Cytochrome P450 3A4 (AID 885); details: recombinant CYP3A4, Luciferin-PPXE luminescence, 60 min; series mostly up to 57.1 µM; note: nearly all actives have a fitted effect of over 65% in size
Procedure, shortened: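 Luminescent readout of luciferin formed from 25 uM Luciferin-PPXE (KM level) by 20 nM CYP3A4 in 200 mM KPO4, with 60 min NADPH-driven reaction at room temperature after 10 min compound exposure. Ketoconazole (57 uM) defined 100% inhibition.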

Measured: Potency

Cytochrome P450 2C9 (Homo sapiens), sequence (P11712 whole entry, looked up): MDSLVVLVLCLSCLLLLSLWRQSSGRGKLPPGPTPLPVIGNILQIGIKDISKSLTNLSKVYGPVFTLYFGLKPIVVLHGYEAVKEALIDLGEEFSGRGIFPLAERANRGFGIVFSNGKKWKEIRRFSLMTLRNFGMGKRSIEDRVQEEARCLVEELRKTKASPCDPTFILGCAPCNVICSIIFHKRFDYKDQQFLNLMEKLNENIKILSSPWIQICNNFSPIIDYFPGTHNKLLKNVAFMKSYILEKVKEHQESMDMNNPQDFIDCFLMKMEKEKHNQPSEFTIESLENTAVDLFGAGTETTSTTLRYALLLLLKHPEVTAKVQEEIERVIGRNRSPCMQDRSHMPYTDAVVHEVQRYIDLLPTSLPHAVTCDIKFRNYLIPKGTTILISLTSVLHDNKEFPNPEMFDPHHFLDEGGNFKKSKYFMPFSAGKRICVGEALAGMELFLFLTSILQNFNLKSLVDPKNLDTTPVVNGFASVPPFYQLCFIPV
Glucocorticoid receptor (Homo sapiens), sequence (P04150 whole entry, looked up, the tested form may be a part): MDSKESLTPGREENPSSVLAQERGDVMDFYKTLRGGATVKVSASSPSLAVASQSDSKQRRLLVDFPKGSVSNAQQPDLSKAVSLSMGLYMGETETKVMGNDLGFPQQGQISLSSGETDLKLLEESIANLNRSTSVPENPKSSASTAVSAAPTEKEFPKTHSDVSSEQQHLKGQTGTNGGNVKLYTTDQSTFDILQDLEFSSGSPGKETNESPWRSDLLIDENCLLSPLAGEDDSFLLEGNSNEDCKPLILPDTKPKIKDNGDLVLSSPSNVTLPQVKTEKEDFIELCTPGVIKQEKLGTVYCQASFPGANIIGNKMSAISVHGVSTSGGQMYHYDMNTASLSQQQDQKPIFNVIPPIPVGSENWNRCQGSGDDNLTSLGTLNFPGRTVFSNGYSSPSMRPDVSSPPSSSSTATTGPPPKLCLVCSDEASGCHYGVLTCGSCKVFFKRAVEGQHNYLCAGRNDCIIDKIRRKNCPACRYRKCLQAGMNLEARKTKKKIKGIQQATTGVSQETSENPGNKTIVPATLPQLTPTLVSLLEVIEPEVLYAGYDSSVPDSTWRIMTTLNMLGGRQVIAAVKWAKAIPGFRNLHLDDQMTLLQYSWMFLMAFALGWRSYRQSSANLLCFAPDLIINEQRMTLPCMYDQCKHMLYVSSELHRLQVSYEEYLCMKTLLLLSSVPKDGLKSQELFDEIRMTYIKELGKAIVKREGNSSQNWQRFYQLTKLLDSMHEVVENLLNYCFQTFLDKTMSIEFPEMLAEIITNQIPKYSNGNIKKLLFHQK
Cytochrome P450 2D6 (Homo sapiens), sequence (P10635 whole entry, looked up): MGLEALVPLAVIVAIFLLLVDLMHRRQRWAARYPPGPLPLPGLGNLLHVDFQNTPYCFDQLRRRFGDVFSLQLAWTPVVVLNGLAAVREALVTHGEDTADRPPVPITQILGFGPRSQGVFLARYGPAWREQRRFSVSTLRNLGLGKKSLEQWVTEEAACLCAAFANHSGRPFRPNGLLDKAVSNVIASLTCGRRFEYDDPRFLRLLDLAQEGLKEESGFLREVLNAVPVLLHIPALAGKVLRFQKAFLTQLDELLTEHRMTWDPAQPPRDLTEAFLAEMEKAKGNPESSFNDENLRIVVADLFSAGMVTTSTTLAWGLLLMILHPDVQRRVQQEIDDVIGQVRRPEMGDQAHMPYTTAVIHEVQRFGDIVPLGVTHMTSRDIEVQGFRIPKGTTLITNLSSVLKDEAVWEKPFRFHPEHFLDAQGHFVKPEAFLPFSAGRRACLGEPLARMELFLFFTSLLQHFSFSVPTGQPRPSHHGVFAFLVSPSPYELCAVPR
3',5'-cyclic-AMP phosphodiesterase 4B (Homo sapiens), sequence (Q07343 whole entry, looked up): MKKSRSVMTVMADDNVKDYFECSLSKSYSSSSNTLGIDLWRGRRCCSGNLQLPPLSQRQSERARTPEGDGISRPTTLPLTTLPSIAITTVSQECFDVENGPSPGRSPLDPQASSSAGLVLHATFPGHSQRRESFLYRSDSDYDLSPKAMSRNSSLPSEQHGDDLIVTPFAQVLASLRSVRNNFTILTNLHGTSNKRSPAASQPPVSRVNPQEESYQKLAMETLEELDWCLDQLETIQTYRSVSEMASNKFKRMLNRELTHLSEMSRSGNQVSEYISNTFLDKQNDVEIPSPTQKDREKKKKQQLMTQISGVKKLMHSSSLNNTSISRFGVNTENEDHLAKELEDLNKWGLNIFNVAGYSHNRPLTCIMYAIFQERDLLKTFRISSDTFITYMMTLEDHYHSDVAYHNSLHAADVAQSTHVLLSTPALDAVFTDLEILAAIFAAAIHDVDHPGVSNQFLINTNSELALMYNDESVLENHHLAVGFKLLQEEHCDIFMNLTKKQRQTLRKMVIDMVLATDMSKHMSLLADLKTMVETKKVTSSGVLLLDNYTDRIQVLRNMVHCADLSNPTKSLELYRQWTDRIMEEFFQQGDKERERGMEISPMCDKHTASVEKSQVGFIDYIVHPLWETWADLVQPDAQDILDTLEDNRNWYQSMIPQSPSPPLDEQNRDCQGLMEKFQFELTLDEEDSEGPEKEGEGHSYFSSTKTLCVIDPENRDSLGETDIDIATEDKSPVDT
Cytochrome P450 2C19 (Homo sapiens), sequence (P33261 whole entry, looked up): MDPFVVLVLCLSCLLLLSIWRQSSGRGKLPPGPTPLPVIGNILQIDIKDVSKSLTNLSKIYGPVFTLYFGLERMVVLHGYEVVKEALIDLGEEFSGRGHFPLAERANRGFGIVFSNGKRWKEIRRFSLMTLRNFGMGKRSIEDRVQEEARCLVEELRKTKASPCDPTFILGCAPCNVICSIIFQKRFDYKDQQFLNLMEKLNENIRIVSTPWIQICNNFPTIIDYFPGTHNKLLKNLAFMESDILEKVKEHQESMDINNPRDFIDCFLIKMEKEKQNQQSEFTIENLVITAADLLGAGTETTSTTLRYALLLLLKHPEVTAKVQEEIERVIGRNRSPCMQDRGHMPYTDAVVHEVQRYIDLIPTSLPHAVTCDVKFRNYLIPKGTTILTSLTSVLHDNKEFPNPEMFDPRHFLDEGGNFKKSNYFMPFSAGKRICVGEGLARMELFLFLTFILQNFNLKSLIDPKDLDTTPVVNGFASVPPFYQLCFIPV
Cytochrome P450 3A4 (Homo sapiens), sequence (P08684 whole entry, looked up): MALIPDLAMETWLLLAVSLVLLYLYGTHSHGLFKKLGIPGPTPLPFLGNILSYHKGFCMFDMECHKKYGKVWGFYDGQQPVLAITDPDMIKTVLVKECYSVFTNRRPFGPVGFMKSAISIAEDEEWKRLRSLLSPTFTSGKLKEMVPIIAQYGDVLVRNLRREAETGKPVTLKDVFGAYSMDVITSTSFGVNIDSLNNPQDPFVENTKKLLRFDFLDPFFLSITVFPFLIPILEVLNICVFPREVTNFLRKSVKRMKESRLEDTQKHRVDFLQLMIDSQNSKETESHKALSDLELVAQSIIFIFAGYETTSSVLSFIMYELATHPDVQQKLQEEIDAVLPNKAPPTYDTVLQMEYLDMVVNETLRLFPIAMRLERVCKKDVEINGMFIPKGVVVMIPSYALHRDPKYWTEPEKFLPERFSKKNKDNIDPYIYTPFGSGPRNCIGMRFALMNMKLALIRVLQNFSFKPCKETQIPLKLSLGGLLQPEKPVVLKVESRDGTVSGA

COc1ccc2c(c1O)-c1c(OC)c(OC)cc3c1[C@@H](C2)N(C)CC3
inactive: [1] > 46 µM | [2] > 46 µM | [3] | [4]

Cc1c(N=Cc2c(O)n(CCc3ccc(F)cc3)c(=O)[nH]c2=O)c(=O)n(-c2ccccc2)n1C
inactive: [1] > 20.6 µM

CCN1C[C@@]2(C)CC[C@H](O)[C@@]34[C@@H]5C[C@H]6[C@H](O)[C@@H]5[C@](O)(C[C@@H]6OC)[C@H](C[C@@H]23)[C@H]14
inactive: [1] > 46 µM | [2] > 46 µM | [5] | [3] | [6] | [4]

C=C1C/C(=C\C)C(=O)O[C@@H]2CCN3CC=C(COC(=O)[C@]1(C)O)[C@H]23
inactive: [1] > 46 µM | [2] > 46 µM | [5] | [7] | [3] | [6] | [4]

CC1=C2[C@@H]3OC(=O)[C@H](C)[C@H]3CC[C@@]2(C)C=CC1=O
inactive: [1] > 46 µM | [2] > 46 µM | [5] | [7] | [3] | [6] | [4]

C=C(C)[C@H]1[C@H]2OC(=O)[C@@H]1[C@]1(O)C[C@H]3O[C@]34C(=O)O[C@H]2[C@]14C
inactive: [1] > 46 µM | [2] > 46 µM | [7]

COC1=C[C@H]2[C@@H]3Cc4ccc(OC)c(O)c4[C@@]2(CCN3C)CC1=O
inactive: [1] > 46 µM | [2] > 46 µM | [5] | [7] | [3] | [4]

CC(C)C[C@H](NC(=O)[C@@H]1CCCN1C(=O)[C@@H](N)Cc1ccc(O)cc1)C(=O)NCC(N)=O (H-YPLG-NH2)
inactive: [1] > 20.6 µM

COc1cc2c(cc1O)-c1c(O)c(OC)cc3c1[C@H](C2)N(C)CC3
inactive: [1] > 46 µM | [2] > 46 µM | [5] | [8]
active: [6] 2.51 µM

c1cc2c(cc1[C@H]1OC[C@H]3[C@@H]1CO[C@H]3c1ccc3c(c1)OCO3)OCO2
inactive: [1] > 46 µM | [2] > 46 µM | [5] | [7]
active: [3] 3.98 µM | [6] 15.8 µM | [4] 3.16 µM

O=C(Nc1ccncc1)c1c(O)c2ccccc2n(Cc2ccccc2)c1=O
inactive: [1] > 20.6 µM

COc1cc2c(cc1OC)-c1c(OC)c(OC)c(CO)c3c1[C@H](C2)N(C)CC3
inactive: [1] > 46 µM | [2] > 46 µM | [5] | [7] | [3] | [6] | [4]

C[C@H]1CCCC=CC2C[C@H](O)C[C@@H]2[C@H](O)/C=C\C(=O)O1 (stereo not given in full)
inactive: [1] > 46 µM | [2] > 46 µM | [5] | [7] | [8]
